Experimental data from PubChem BioAssay (Tox21).
Inconclusive results are not listed. A call without a number means that no potency is given here. The source made the active and inactive calls. Calls follow the shape of the dose curve; as a rule, active = well fitted cell-killing curve with a large enough effect in the repeat runs; inconclusive = weak or mixed curves, or effect the other way; inactive = flat fitted curve, though single readings scatter.

Legend:
[1] = cAMP Responsive Elements (CRE) small molecule antagonists, cell-based qHTS assay: qHTS cell viability counter screen (AID 2060913); details: CRE-bla HEK293T viability, CellTiter-Glo luminescence, 5 h; series mostly up to 92.4 µM; also: nearly all actives have a fitted effect of over 40% in size
Procedure, shortened: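 HEK293T CRE-bla, 2,000 cells/well, 18 h preincubation; cpd in DMSO + NKH477 0.25 uM final, 3 h 37 C/5% CO2; LiveBLAzer 2 h RT, then CellTiter-Glo 30 min RT, luminescence.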

[2] = cAMP Responsive Elements (CRE) small molecule agonists, cell-based qHTS assay: qHTS cell viability counter screen (AID 2060914); details: CRE-bla HEK293T viability, CellTiter-Glo luminescence, 5 h; series mostly up to 92.4 µM; also: nearly all actives have a fitted effect of over 50% in size
Procedure, shortened: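 In the same wells as the reporter read, viability of CRE-bla HEK 293T cells was quantified by CellTiter-Glo luminescence after a 3 h compound exposure.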
Potency is read from the fitted curve at half-maximal effect.

In the case of `[Cl-].[Cl-].[Sn+2]`, the Potency [1] was “inactive” and the Potency [2] was “inactive”.
With `O=C(CCl)Nc1ccccc1` the Potency [1] was “inactive” and the Potency [2] was “inactive”.
With `OC[P+](CO)(CO)CO` the Potency [1] was “inactive” and the Potency [2] was “inactive”.
With `CCCCCCCCCc1ccc(O)cc1` the Potency [1] was “inactive” and the Potency [2] was “inactive”.
With `NNC(=O)c1ccccc1` the Potency [1] was “inactive” and the Potency [2] was “inactive”.
In the case of `CCCCn1cc[n+](C)c1C`, the Potency [1] was “inactive” and the Potency [2] was “inactive”.
With `CCCSP(=S)(OCC)Oc1ccc(Cl)cc1Cl` (stereo not drawn) the Potency [1] was “inactive” and the Potency [2] was “inactive”.
For `CC(C)N(C(=O)CCl)c1ccccc1`, the Potency [1] was “inactive” and the Potency [2] was “inactive”.
For `CCCCOP(=O)(O)OCCCC`, the Potency [1] was “inactive” and the Potency [2] was “inactive”.
In the case of `C[N+](C)=CCl`, the Potency [1] was “inactive” and the Potency [2] was “inactive”.
In the case of `CCN(N=O)C(N)=O`, the Potency [1] was “inactive” and the Potency [2] was “inactive”.
For `CON(C)C(=O)Nc1ccc(Br)cc1`, the Potency [1] was “inactive” and the Potency [2] was “inactive”.
For `[O-][Cl+3]([O-])([O-])O`, the Potency [1] was “inactive” and the Potency [2] was “inactive”.
In the case of `CC(C)(C)c1ccc(CCOc2ncnc3ccccc23)cc1`, the Potency [1] was “inactive” and the Potency [2] was “inactive”.
With `C=CC(=O)OCCCCCC(C)C` the Potency [1] was “inactive” and the Potency [2] was “inactive”.
For `CCC1(c2ccccc2)CCC(=O)NC1=O` (stereo not drawn), the Potency [1] was “inactive” and the Potency [2] was “inactive”.
With `CCCCCCCCCl` the Potency [1] was “inactive” and the Potency [2] was “inactive”.
For `CCOP(=O)(SC(C)CC)N1CCSC1=O` (stereo not drawn), the Potency [1] was “inactive” and the Potency [2] was “inactive”.
In the case of `COC(=O)C(C)Oc1ccc(Oc2ccc(Cl)cc2Cl)cc1` (stereo not drawn), the Potency [1] was “inactive” and the Potency [2] was “inactive”.
With `O=C1C(=O)c2cccc3cccc1c23` the Potency [1] was “inactive” and the Potency [2] was “inactive”.
For `CC1CCC(C(C)C)C(OC(=O)c2ccccc2N)C1` (stereo not drawn), the Potency [1] was 47.9 µM (active) and the Potency [2] was 53.7 µM (active).
In the case of `O=C(O)Cc1ccccc1`, the Potency [1] was “inactive” and the Potency [2] was “inactive”.
With `CCN(C)N=O` the Potency [1] was “inactive” and the Potency [2] was “inactive”.
In the case of `C=CCOC(Cn1ccnc1)c1ccc(Cl)cc1Cl` (stereo not drawn), the Potency [1] was “inactive” and the Potency [2] was “inactive”.
In the case of `O=NN(c1ccccc1)c1ccccc1`, the Potency [1] was “inactive” and the Potency [2] was “inactive”.
For `CC(C)c1cccc(C(C)C)c1O`, the Potency [1] was “inactive” and the Potency [2] was “inactive”.
For `CCCN(CC1CC1)c1c([N+](=O)[O-])cc(C(F)(F)F)cc1[N+](=O)[O-]`, the Potency [1] was “inactive” and the Potency [2] was “inactive”.
In the case of `NNc1ccccc1`, the Potency [1] was “inactive” and the Potency [2] was “inactive”.
For `NC(=S)C(N)=S`, the Potency [1] was “inactive” and the Potency [2] was “inactive”.
With `CC(C(=O)c1ccccc1)N(C)C` (stereo not drawn) the Potency [1] was “inactive” and the Potency [2] was “inactive”.
With `N#CCCCl` the Potency [1] was “inactive” and the Potency [2] was “inactive”.
For `CC[n+]1c(-c2ccccc2)c2cc(N)ccc2c2ccc(N)cc21`, the Potency [1] was “inactive” and the Potency [2] was “inactive”.
With `C=CC1CC=CCC1` (stereo not drawn) the Potency [1] was “inactive” and the Potency [2] was “inactive”.
With `CC1(C)[C@H](C=C(Cl)Cl)[C@@H]1C(=O)O[C@@H](C#N)c1cccc(Oc2ccccc2)c1` the Potency [1] was “inactive” and the Potency [2] was “inactive”.
For `Clc1ccc(Cl)cc1`, the Potency [1] was “inactive” and the Potency [2] was “inactive”.
For `CNC(=O)Oc1c(C(C)(C)C)cc(C)cc1C(C)(C)C`, the Potency [1] was “inactive” and the Potency [2] was “inactive”.
With `Cc1nnc(-c2ccccc2)c(=O)n1N` the Potency [1] was “inactive” and the Potency [2] was “inactive”.
For `CC1(C)COP(Oc2ccccc2)OC1`, the Potency [1] was “inactive” and the Potency [2] was “inactive”.
With `O=C(O)[C@H](O)[C@@H](O)C(=O)O` the Potency [1] was “inactive” and the Potency [2] was “inactive”.
